Source: PubChem BioAssay (NCATS)
Results filed as inconclusive are left out. Calls of active or inactive are those of the source. Calls come from the whole dose curve; as a rule, active = well fitted cell-killing curve with a large enough effect; inconclusive = small, poorly fitted or top-dose-only effect, or effect the other way; inactive = no such curve, though single readings can be large or run the other way. Positions of bridges follow the written chain, without caps; N, C: chain ends. Non-standard residues stand in square brackets, D forms with d. Residues, ends and D or L forms follow the SMILES beside them. ξ: configuration not given here. *: point of attachment. Octanoyl(6-Me) = CCC(C)CCCCC(=O)*; ξThr(3R) = C[C@@H](O)C(N)C(=O)O; dDab = NCC[C@@H](N)C(=O)O; Dab = NCC[C@H](N)C(=O)O

Legend:
[1] = Quantitative High-Throughput drug screen in 47 multiple myeloma cell lines against the NCATS MIPE library collection: FR4_PLB cell viability assay (AID 1918924; note: nearly all actives have a fitted effect of over 35% in size)
Method in brief: (§1)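 CellTiter-Glo luminescence (ATP) after 48 h compound exposure, 37C/5% CO2; 500 cells/well; MIPE 4.0 approved/investigational drugs pinned in; DMSO = 100%, media only = 0% viability.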

[2] = Quantitative High-Throughput drug screen in 47 multiple myeloma cell lines against the NCATS MIPE library collection: Delta47_JCRB cell viability assay (AID 1918925; note: nearly all actives have a fitted effect of over 45% in size)
Method in brief: (§2)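 qHTS of the MIPE 4.0 collection: 500 myeloma cells/well, 48 h drug exposure at 37C in 5% CO2, then CellTiter-Glo for 5 min at room temperature before luminescence reading.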

[3] = Quantitative High-Throughput drug screen in 47 multiple myeloma cell lines against the NCATS MIPE library collection: EJM_DSMZ cell viability assay (AID 1918926; note: nearly all actives have a fitted effect of over 30% in size)
Method in brief: as §2

[4] = Quantitative High-Throughput drug screen in 47 multiple myeloma cell lines against the NCATS MIPE library collection: AMO1_DSMZ cell viability assay (AID 1918927; note: nearly all actives have a fitted effect of over 30% in size)
Method in brief: as §2

[5] = Quantitative High-Throughput drug screen in 47 multiple myeloma cell lines against the NCATS MIPE library collection: ARP1_JJKsccF8 cell viability assay (AID 1918928; note: nearly all actives have a fitted effect of over 40% in size)
Method in brief: (§3)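 Here, 48 h treatment with MIPE 4.0 agents at 37 °C preceded an ATP luminescence read. Plating density was 500 cells per well.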

[6] = Quantitative High-Throughput drug screen in 47 multiple myeloma cell lines against the NCATS MIPE library collection: ARD_JJKsccE7 cell viability assay (AID 1918929)
Method in brief: as §2

[7] = Quantitative High-Throughput drug screen in 47 multiple myeloma cell lines against the NCATS MIPE library collection: Karpas620_DSMZ cell viability assay (AID 1918959); note: nearly all actives have a fitted effect of over 30% in size
Method in brief: as §1

[8] = Quantitative High-Throughput drug screen in 47 multiple myeloma cell lines against the NCATS MIPE library collection: KMM1_JCRB cell viability assay (AID 1918960); note: nearly all actives have a fitted effect of over 30% in size
Method in brief: as §3
Potency is the fitted concentration of half-maximal effect.

SMILES	Potency [1]	Potency [2]	Potency [3]	Potency [4]	Potency [5]	Potency [6]	Potency [7]	Potency [8]
O=C(CN1C(=O)C2(CCCC2)NC[C@H]1c1cc(F)cc(F)c1)Nc1ccc2c(c1)C[C@@]1(C2)C(=O)Nc2ncccc21	inactive	inactive	inactive	inactive	inactive	inactive		
COc1cc2c(cc1OC)[C@@H]1C(=O)c3ccc4c(c3O[C@@H]1CO2)C=CC(C)(C)O4	4.18 µM (active)	0.0105 µM (active)	8.33 µM (active)	0.0935 µM (active)	0.059 µM (active)	0.0235 µM (active)	0.0332 µM (active)	
CCC(C=C[C@@H]1OC(=O)C=C[C@H]1C)=C[C@H](C)CC=CC(C)=C[C@@H](C)C(=O)[C@@H](C)[C@H](O)[C@@H](C)CC(C)=CC(=O)O	0.0311 µM (active)	0.022 µM (active)	0.0277 µM (active)	0.0349 µM (active)	0.0277 µM (active)	0.0349 µM (active)	0.0124 µM (active)	0.022 µM (active)
CC(C=CC1=C(C)CCCC1(C)C)=CC=CC(C)=CC(=O)Nc1ccc(O)cc1	9.59 µM (active)	3.82 µM (active)	8.55 µM (active)	3.4 µM (active)	19.1 µM (active)	8.55 µM (active)		
Nc1nc(N)c2nc(-c3cccc(O)c3)c(-c3cccc(O)c3)nc2n1	10.5 µM (active)	5.9 µM (active)	18.7 µM (active)	7.43 µM (active)	20.9 µM (active)	8.33 µM (active)	11.8 µM (active)	3.72 µM (active)
CC[C@H](CC[C@@H](C)[C@H]1CC[C@H]2[C@@H]3CC=C4C[C@@H](O)CC[C@]4(C)[C@@H]3CC[C@]12C)C(C)C	inactive	inactive	inactive	inactive	inactive	inactive	inactive	inactive
CC(C=CC(=O)NO)=C[C@@H](C)C(=O)c1ccc(N(C)C)cc1	0.332 µM (active)	0.235 µM (active)	0.469 µM (active)	0.235 µM (active)	0.209 µM (active)	0.264 µM (active)	0.418 µM (active)	0.209 µM (active)
CC(=O)N1CCN(c2ccc(OCc3nn(C)c(C)c3-c3cccc4c(CCCOc5cccc6ccccc56)c(C(=O)O)n(Cc5cccnc5)c34)cc2)CC1	10.5 µM (active)	0.332 µM (active)	0.105 µM (active)	0.0526 µM (active)	10.5 µM (active)	0.118 µM (active)	1.87 µM (active)	1.18 µM (active)
NC(=O)N1CCC(CC(=O)N2CCC([C@H]3c4ncc(Br)cc4CCc4cc(Cl)cc(Br)c43)CC2)CC1	20.9 µM (active)	8.33 µM (active)	20.9 µM (active)	7.43 µM (active)	13.2 µM (active)	2.09 µM (active)		18.7 µM (active)
COc1cc(OC)cc(-c2ccc3ncc4ccc(=O)n(-c5ccc(N6CCNCC6)c(C(F)(F)F)c5)c4c3c2)c1	4.69 µM (active)	1.48 µM (active)	5.9 µM (active)	1.18 µM (active)	3.32 µM (active)	2.64 µM (active)		2.96 µM (active)
CCCNC(=O)[C@H]1O[C@H]1C(=O)N[C@H](C(=O)N1CCC[C@@H]1C(=O)OC)C(C)CC (stereo not given in full)	8.33 µM (active)	13.2 µM (active)	5.9 µM (active)	4.69 µM (active)	8.33 µM (active)		5.9 µM (active)	9.35 µM (active)
COc1ccc2c(c1OC)C(=O)OC2[C@H]1c2c(cc3c(c2OC)OCO3)CCN1C (stereo not given in full)	0.0526 µM (active)	0.187 µM (active)	2.09 µM (active)	0.0743 µM (active)	0.0526 µM (active)	0.0743 µM (active)	0.0264 µM (active)	0.148 µM (active)
C=CCNc1c(O)cc2c(O)c1C[C@@H](C)C[C@H](OC)[C@@H](O)[C@@H](C)C=C(C)[C@H](OC(N)=O)[C@@H](OC)C=CC=C(C)C(=O)N2	0.372 µM (active)	0.469 µM (active)	1.05 µM (active)	0.148 µM (active)	0.148 µM (active)	0.0743 µM (active)		0.372 µM (active)
O=C1NC(=O)C(=Cc2ccc3nccc(-c4ccncc4)c3c2)S1	0.332 µM (active)	0.0332 µM (active)	0.662 µM (active)	0.372 µM (active)	0.0833 µM (active)	0.118 µM (active)		0.132 µM (active)
Cc1ccc2nc(NCCN)c3ncc(C)n3c2c1	3.32 µM (active)	5.9 µM (active)	1.48 µM (active)	8.33 µM (active)	8.33 µM (active)	9.35 µM (active)	11.8 µM (active)	7.43 µM (active)
CC(C)[C@H](CO)Nc1nc(Nc2cccc(Cl)c2)c2ncn(C(C)C)c2n1	16.6 µM (active)	18.7 µM (active)	23.5 µM (active)	inactive	23.5 µM (active)		inactive	
Cn1cc(C[C@@H](N)C(=O)O)c2ccccc21	inactive	inactive	inactive	inactive	inactive		inactive	inactive
COc1cccc2c1C(=O)c1c(O)c3c(c(O)c1C2=O)C[C@@](O)(C(=O)CO)C[C@@H]3O[C@H]1C[C@H](N)[C@@H](O)[C@H](C)O1	0.743 µM (active)	0.209 µM (active)	0.59 µM (active)	1.18 µM (active)	0.469 µM (active)	2.64 µM (active)	2.35 µM (active)	2.09 µM (active)
C[C@@H](Oc1ccc2[nH]nc(C=Cc3cnn(CCO)c3)c2c1)c1c(Cl)cncc1Cl	26.4 µM (active)	0.469 µM (active)	4.18 µM (active)	inactive	5.26 µM (active)	inactive		inactive
CC(=O)O[C@H]1C[C@@H]2CC[C@H]3[C@H]4C[C@H]([N+]5(C)CCCCC5)[C@@H](OC(C)=O)[C@@]4(C)CC[C@@H]3[C@@]2(C)C[C@H]1N1CCCCC1	inactive	inactive	inactive	inactive	inactive	inactive		inactive
CCC(C)CCCCC(=O)N[C@@H](CCN)C(=O)NC(C(=O)N[C@H](CCN)C(=O)N[C@@H]1CCNC(=O)C([C@@H](C)O)NC(=O)[C@@H](CCN)NC(=O)[C@@H](CCN)NC(=O)[C@@H](CC(C)C)NC(=O)[C@H](Cc2ccccc2)NC(=O)[C@H](CCN)NC1=O)[C@@H](C)O (stereo partly drawn) ({Octanoyl(6-Me)}-[Dab][ξThr(3R)][dDab][dDab][Dab]F[dL][dDab][dDab][ξThr(3R)]; lactam 4-C)	inactive	inactive	inactive	inactive	inactive		inactive	inactive
CC(C)N(CC[C@H](c1ccccc1)c1cc(CO)ccc1O)C(C)C	inactive	inactive	inactive	inactive	inactive		inactive	inactive
CC(C)OC(=O)[C@H](C)N[P@](=O)(OC[C@H]1O[C@@H](n2ccc(=O)[nH]c2=O)[C@](C)(F)[C@H]1O)Oc1ccccc1	inactive	inactive	inactive	inactive	inactive	inactive	inactive	inactive
C[C@H](NC(=O)C(C#N)=Cc1cccc(Br)n1)c1ccccc1	3.72 µM (active)	2.09 µM (active)	1.66 µM (active)	13.2 µM (active)	5.9 µM (active)	11.8 µM (active)	11.8 µM (active)	10.5 µM (active)
